# The whole screen tested about 360,000 compounds, of which about 6,000 (1.7%) were called active. Roughly 8% stayed inconclusive and do not appear here. Only a selection was taken, and actives are over-represented in it overall. A number with no mark means an inactive call. Calls come from the whole dose curve; as a rule, active = well fitted cell-killing curve with a large enough effect; inconclusive = small, poorly fitted or top-dose-only effect, or effect the other way; inactive = flat fitted curve, though single readings scatter.
# Assay: qHTS for induction of synthetic lethality in tumor cells producing 2HG: qHTS for the HT-1080-NT fibrosarcoma cell line; note: nearly all actives have a fitted effect of over 55% in size
# Conditions: HT-1080-NT fibrosarcoma viability, CellTiter-Glo ATP luminescence, 48 h; series mostly up to 46.1 µM; activity, negative = less viability: at the top concentration
# Text: Unbiased genomic sequencing for 22 glioma genomes found recurrent mutation of IDH1 on chromosome 2q33, a gene encoding the cytosolic isoform of IDH1 associated with the tricarboxylic acid cycle (TCA) that catalyzes the oxidative decarboxylation of isocitrate, yielding alpha-ketoglutarate and CO2 via NADP+ to NADPH conversion. Subsequent studies confirmed the recurrent IDH mutations in up to 70% of secondary gliomas and in 10% of AML cases. In addition, the somatic mutation of cancer-associated IDH1 is a point mutation resulting in various amino-acid substituents at Arginine132 (IDH1 R132), a key residue found in the enzyme's active site that when mutated, results in the loss-of-function in metabolizing isocitrate but confers a gain-of-function to produce the oncometabolite 2-hydroxyglutarate (2HG). This in effect defines IDH1 as an oncogene and provides an extraordinary opportunity to discover chemical probes against mutant IDH1 that may translate into much needed new therapies for glioma and AML patients.
# This assay aims to perform a synthetic lethal screen for chemical probes specific for 2HG-producing tumor cells using matched paired cell lines (1) HT-1080-NT fibrosarcoma cell line that overproduces 2HG and (2) HT-1080-IDH1KD cell line which has IDH1 expression knocked-down. Desirable compounds are toxic to the NT fibrosarcoma cells but not to the IDH1KD cell line. The data in this AID corresponds to the results of the qHTS against the HT-1080-NT fibrosarcoma cell line.
# [1] Dang L, Jin S, Su SM. IDH mutations in glioma and acute myeloid leukemia. Trends of Mol Med. 2010; 16(9): 387-97.
# [2] Dang L et al. Cancer-associated IDH1 mutations produce 2-hydroxyglutarate. Nature. 2010; 465(7300):966.
# NIH Molecular Libraries Probe Production Centers Network [MLPCN]
# NIH Chemical Genomics Center [NCGC]
# Assay Submitter (PI): Lenny Dang Ph.D., Agios Pharmaceuticals
# Suspensions of trypsinized HT-1080-NT cells were dispensed into white, tissue culture-treated, solid 1536-well plates at 5uL/well (750 cells/well final concentration) in RPMI medium supplemented with 5% FBS. Plates were incubated at 37 degrees C for 2 hours, after which 23 nL of compounds or DMSO were delivered to each well using a pin tool. Plates were then incubated at 37 degrees C for an additional 48 hours. CellTiter-Glo viability reagent (Promega) was dispensed into wells (2.5uL/well) and incubated at room temperature for 10 minutes. The plates were measured on a PerkinElmer ViewLux plate reader for luminescent signal (clear filter, 1 sec exp). DMSO-treated control wells and media-only (no cells) control wells were used to normalize %Activity of identified toxic compounds; DMSO-treated wells corresponded to 0%Activity (100% viability), while media-only controls were used to normalize 100%Activity (0% viability).
# Concentration-response curves were fitted to the signals arising from the resulting luminescence. The concentration-effect curves were then classified based on curve quality (r2), response magnitude and degree of measured activity, and compounds were subsequently categorized based on their curve class.
# Potency is the fitted concentration of half-maximal effect.
SMILES,"activity, negative = less viability",Potency
O=C(Nc1nnc(SCc2ccccc2Cl)s1)c1cccc([N+](=O)[O-])c1,–,18.4 µM (active)
Brc1ccc2nc(N3CCCC3)sc2c1,-19%,–
CN(C)CCN1CCN(c2cc(-c3cccc(Cl)c3)nc3ccnn23)CC1,-16.2%,–
CC1CC(C)CN(CCCNC(=O)Cn2ncc3c([nH]c4ccccc43)c2=O)C1 (stereo not drawn),5.3%,–
CCNC(=O)C1(C)CCCN(Cc2noc(-c3ccccc3OC)n2)C1 (stereo not drawn),19.6%,–
COc1cccc(NC(=O)C2(C)CCN2C(=O)CCC2CCCC2)c1 (stereo not drawn),6.2%,–
CCOc1ccc2[nH]c(=O)c(CN(Cc3nnnn3CCc3ccccc3)CC3CCCO3)cc2c1 (stereo not drawn),-0.584%,–
COc1ccc([C@H]2CC(=O)C[C@@H](CCn3cc(CC4CCCC4)nn3)O2)cc1,2.3%,–
Cc1ccc(CN(C)C[C@@H]2OCc3cnnn3CCCC(=O)N([C@@H](C)CO)C[C@H]2C)cc1,-0.921%,–
O=C(Nc1ccc(Cl)cc1)N1CCc2[nH]c3ccccc3c2C1,-22.4%,–
CN1CCN(C(=O)c2ccc(NC(=O)c3ccc(Br)o3)cc2)CC1,28.2%,–
CCOc1cc(/C=N/Nc2cc(C)nc3ccc(C)cc23)ccc1O,-1.31%,–
COc1ccc(NC(=O)C2Cc3c(-c4cccc(NC(C)=O)c4)ccnc3O2)cc1OC (stereo not drawn),-32.4%,–
COc1ccc2[nH]c(=O)c(CN(Cc3nnnn3CCc3ccccc3)CC3CCCO3)cc2c1 (stereo not drawn),-12%,–
CCc1nc2ccc(C(=O)Nc3cc(-c4ccccc4)ccc3OC)cn2c1N(CC)CC(=O)N(C)C,-29.7%,–
O=C(OCc1cn([C@@H]2C[C@H](c3ccc(Cl)cc3)N(Cc3cccs3)C[C@H]2O)nn1)c1ccccc1,1.48%,–
O=C(NCC(O)c1nc2ccccc2[nH]1)c1ccc(Br)cc1 (stereo not drawn),25.9%,–
O=C(/C(=C/c1cccc(Cl)c1)c1nc2ccccc2[nH]1)c1ccccc1,–,5.17 µM (active)
CC1(C(=O)NCc2ccccc2)CN(S(C)(=O)=O)CC(=O)N1CC(F)(F)F (stereo not drawn),20.3%,–
C/C(=N/Nc1ccc(Cl)cc1)c1cnnc(-c2ccccc2)n1,12.4%,–
COc1ccccc1-c1cc(NC(C)=O)c2ncc(-c3ccc(F)cc3)n2c1,-9.97%,–
CC(NC(=O)c1ccccc1F)c1cccc2ccccc12 (stereo not drawn),-0.858%,–
COc1cccc(-n2cc3c(c2-c2ccccc2)c(=O)n(C)c(=O)n3C)c1,-10.2%,–
COc1cccc(CNc2nc(NCc3ccccc3OC)nc3ccsc23)c1,–,23.1 µM (active)

SMILES,"activity, negative = less viability",Potency
O=C(Cc1ccc([N+](=O)[O-])cc1)NCCS(=O)(=O)N1CCN(c2ccccc2)CC1,-2.58%,–
O=C(Nc1cccc(C(F)(F)F)c1)c1ccc(N2CCNCC2)c([N+](=O)[O-])c1,–,16.4 µM (active)
COc1cccc(OCC(=O)NCCS(=O)(=O)N2CCN(c3ccccc3)CC2)c1,8.66%,–
Cc1cccc(C)c1-n1nnnc1C(CCc1ccccc1)N1CCN(C/C=C/c2ccccc2)CC1 (stereo not drawn),18.4%,–
CCCOc1ccc(C(=O)CCC(=O)OC(C)C(=O)Nc2ccc(NC(C)=O)cc2)cc1 (stereo not drawn),4%,–
O=S1(=O)C[C@@H](N2CCN(CCO)CC2)[C@H](COCc2ccccc2)N1,14.5%,–
CC1(C)CC(N2CCN(C(c3ccccc3)c3ccccc3)CC2)=CC(=[N+]2CCCCC2)C1,–,2.06 µM (active)
COc1ccc(C(=O)NCC2CCCO2)cc1S(=O)(=O)NCc1ccc(Cl)cc1 (stereo not drawn),0.0669%,–
O=C(Nc1ccc(N2C(=O)c3cccc4cccc(c34)C2=O)cc1)c1ccc(N2CCCCC2)c([N+](=O)[O-])c1,4.35%,–
COc1cccc(/C=N/Nc2ccc(S(=O)(=O)Nc3ccccc3C(=O)O)cc2[N+](=O)[O-])c1O,-0.335%,–
CCc1nc2ccc(C(=O)N3CCN(S(=O)(=O)CC)CC3)cn2c1N(C=O)CCC(C)C,11.2%,–
CC1C(=O)N(Cc2cn(CC3CCCCC3)nn2)CCS(=O)(=O)N1Cc1ccc(-c2cccc(N(C)C)c2)cc1 (stereo not drawn),-17.4%,–
C[C@H]1CN([C@@H](C)CO)C(=O)CCCn2cc(nn2)CO[C@@H]1CN(C)S(=O)(=O)c1cccs1,3.92%,–
Cc1ccc(C)c(S(=O)(=O)N2CCN(c3ncnc4sccc34)CC2)c1,–,5.8 µM (active)
O=C(c1cccs1)N1C[C@H](n2cc(C3CC3)nn2)[C@@H](O)C[C@@H]1c1ccccc1,0.548%,–
COc1ccc(CC(=O)Nc2sc(Cc3ccccc3)c(C)c2C(N)=O)cc1,-16.4%,–
C[C@H](O)[C@@H]1C(=O)N2CCc3c([nH]c4ccccc34)[C@@H]2C[C@@H]1N(C)C(=O)Nc1ccc(F)cc1,-4.19%,–
COc1cc(C2C(C#N)=C(N)Oc3n[nH]c(-c4ccccn4)c32)cc(OC)c1OC (stereo not drawn),-0.64%,–
CN(C)CCCn1c(=O)n(Cc2ccccc2)c(=O)c2c3c(sc21)CCCCC3,–,16.4 µM (active)
COc1cccc(OCc2cc(C(=O)N3CCN(C(=O)c4ccco4)CC3)no2)c1,6.57%,–
COC(=O)c1ccc(NCc2cc(O)ccc2O)cc1,–,16.4 µM (active)
CC(=O)Nc1cc(-c2ccccc2N(C)C)cn2c(-c3ccc(F)c(Cl)c3)cnc12,–,29.1 µM (active)
CC(C)c1cc(C(=O)N(C)C2CCCN(Cc3ccccc3F)C2)n(C)n1 (stereo not drawn),-7.41%,–
N#Cc1ccc(C(=O)Nc2nc(-c3cccs3)c(C(=O)C(F)(F)F)s2)cc1,–,2.91 µM (active)

# — PubChem BioAssay AID686970 (National Center for Advancing Translational Sciences (NCATS), 2013)
